Measured values from the supplement of paper PMC4840960.
± gives the standard deviation of the averaged measurements.

System: E18 rat cortical neuron-glia co-culture
Assay: fiber score / MBP score (myelination specific beyond OL differentiation) (ratio); higher = more myelination-specific MBP alignment
Settings: 1 µM; treatment time: 8 days (DIV5-DIV13)
How it was run: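 Papain-dissociated primary E18 rat cortical co-cultures, plated at 20,000 cells/well on poly-d-lysine/laminin 96-well plates, were exposed to library compounds at 1 or 5 µM in myelination medium between DIV5 and DIV13. Following fixation in 4 % paraformaldehyde, cultures were stained for MBP, Olig2 and DAPI, and four 10X fields per well were analysed in duplicate wells. Values are the ratio of fiber score (continuous MBP fiber length per Olig2+ nucleus) to MBP score (thresholded MBP area × intensity per Olig2+ nucleus).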

Point of comparison: `CCc1cccc2c3c([nH]c12)C(CC)(CC(=O)O)OCC3` (centres undefined) [Etodolac], “fiber score / MBP score” value 0.706. Against it:
- Cc1nc2n(c(=O)c1CCN1CCC(c3noc4cc(F)ccc34)CC1)CCCC2 [Risperidone] — higher, 0.936
- CN(C)CCCSc1ccccc1NC(=O)/C=C/c1ccccc1 [Cinanserin] — higher, 0.858
- CCCOc1ccc(C(=O)OCCN(CC)CC)cc1N [Proxymetacaine] — higher, 1.15
- CC(=O)OCC(CCn1cnc2cnc(N)nc21)COC(C)=O [Famciclovir] — lower, 0.681
- CN(C)CC/C=C1/c2ccccc2COc2ccc(CC(=O)O)cc21 [Olopatadine] — higher, 0.791
- Nc1nc(Cl)nc2c1ncn2[C@@H]1O[C@H](CO)[C@@H](O)[C@H]1O [2-Chloroadenosine] — higher, 0.752
- CCOC(=O)[C@H](CCc1ccccc1)N[C@@H](C)C(=O)N1Cc2ccccc2C[C@H]1C(=O)O [Quinapril] — higher, 0.878
- O=C1c2c(O)cc(O)cc2O[C@H](c2ccc(O)c(O)c2)[C@H]1O [Distylin] — higher, 0.8
- COc1ccc2[nH]c([S+]([O-])Cc3ncc(C)c(OC)c3C)nc2c1 (centres undefined) [Omeprazole] — lower, 0.656
- CO[C@H]1/C=C/O[C@@]2(C)Oc3c(C)c(O)c4c(c3C2=O)C2=NC3(CCN(CC(C)C)CC3)NC2=C(NC(=O)/C(C)=C\C=C\[C@H](C)[C@H](O)[C@@H](C)[C@@H](O)[C@@H](C)[C@H](OC(C)=O)[C@@H]1C)C4=O [Rifabutin] — within error, 0.967 ± 0.41
- CCc1ccc(CCOc2ccc(CC3SC(=O)NC3=O)cc2)nc1 (centres undefined) [Pioglitazone] — higher, 0.868
- CC(=O)OCC(=O)[C@@]1(O)CC[C@H]2[C@@H]3CCC4=CC(=O)CC[C@]4(C)[C@H]3C(=O)C[C@@]21C [Cortisone acetate] — higher, 0.82
- C[C@]12CCC(=O)C=C1CC[C@@H]1[C@@H]2[C@@H](O)C[C@@]2(C)[C@H]1CC[C@]2(O)C(=O)CO [Hydrocortisone] — within error, 0.712 ± 0.026
- O=C(O)CCNC(=O)c1ccc(/N=N/c2ccc(O)c(C(=O)O)c2)cc1 [Balsalazide] — higher, 0.862
- OCCOCCN1CCN(C2=Nc3ccccc3Sc3ccccc32)CC1 [Quetiapine hemifumarate] — lower, 0.545
- COc1cc(N)c(Cl)cc1C(=O)NC1CCN(CCCOc2ccc(F)cc2)CC1OC (centres undefined) [Cisapride] — higher, 0.935
- O=C(NCCN1CCOCC1)c1ccc(Cl)cc1 [Moclobemide] — lower, 0.601
- CCC(=O)NS(=O)(=O)c1ccc(-c2c(-c3ccccc3)noc2C)cc1 [Parecoxib] — lower, 0.57
- COc1cc(CNC(=O)CCCC/C=C\C(C)C)ccc1O [Zucapsaicin] — higher, 0.875
- CC(C)c1ccc2oc3nc(N)c(C(=O)O)cc3c(=O)c2c1 [Amlexanox] — higher, 0.826
- NS(=O)(=O)c1cc2c(cc1C(F)(F)F)NCNS2(=O)=O [Hydroflumethiazide] — higher, 0.948
- CN(C)CCCN1c2ccccc2Sc2ccc(Cl)cc21 [Chlorpromazine] — higher, 1.04
- Cc1ncc([N+](=O)[O-])n1CC(O)CCl (centres undefined) [Ornidazole] — lower, 0.58
- Cc1cc2c(s1)Nc1ccccc1N=C2N1CCN(C)CC1 [Olanzapine] — higher, 1.2
- Cc1cn([C@H]2C=C[C@@H](CO)O2)c(=O)[nH]c1=O [Stavudine] — within error, 0.646 ± 0.15
- CC1=C(C/C=C(\C)CCC[C@H](C)CCC[C@H](C)CCCC(C)C)C(=O)c2ccccc2C1=O [Phylloquinone] — higher, 0.894
- CCOC(=O)c1ncn2c1CN(C)C(=O)c1cc(F)ccc1-2 [Flumazenil] — higher, 0.859
- CCc1oc2ccccc2c1C(=O)c1cc(Br)c(O)c(Br)c1 [Benzbromarone] — higher, 0.764
- C[C@H]1COc2c(C3(N)CC3)c(F)cc3c(=O)c(C(=O)O)cn1c23 [Pazufloxacin] — higher, 0.814
- O=C(O)CCc1nc(-c2ccccc2)c(-c2ccccc2)o1 [Oxaprozin] — lower, 0.677
- CCN1CCCC1CNC(=O)c1cc(S(N)(=O)=O)ccc1OC (centres undefined) [Sulpiride] — higher, 0.858
- CC1(C)O[C@@H]2C[C@H]3[C@@H]4C[C@H](F)C5=CC(=O)C=C[C@]5(C)[C@@]4(F)[C@@H](O)C[C@]3(C)[C@]2(C(=O)CO)O1 [Fluocinolone Acetonide] — higher, 1.4
- CC(=O)O[C@H]1C[C@@H]2CC[C@@H]3[C@H](CC[C@@]4(C)[C@H]3C[C@H]([N+]3(C)CCCCC3)[C@@H]4OC(C)=O)[C@@]2(C)C[C@@H]1N1CCCCC1 [Vecuronium Bromide] — lower, 0.647
- NC1CCN(c2nc3c(cc2F)c(=O)c(C(=O)O)cn3-c2ccc(F)cc2F)C1 (centres undefined) [Tosufloxacin] — higher, 0.855
- CC(=O)CC(c1ccccc1)c1c(O)c2ccccc2oc1=O (centres undefined) [Warfarin] — lower, 0.617
- NS(=O)(=O)c1cc(C(=O)O)c(NCc2ccco2)cc1Cl [Furosemide] — higher, 0.894
- COc1ccc(CC2c3cc(OC)c(OC)cc3CC[N+]2(C)CCC(=O)OCCCCCOC(=O)CC[N+]2(C)CCc3cc(OC)c(OC)cc3C2Cc2ccc(OC)c(OC)c2)cc1OC (centres undefined) [Atracurium] — higher, 0.771
- CC(c1cc2ccccc2s1)N(O)C(N)=O (centres undefined) [Zileuton] — lower, 0.599
